Some test systems named below: HCT-15 colon; HT29 colon; SNB-75 CNS; SNB-19 CNS; U251 CNS; PC-3 prostate; SK-MEL-5 melanoma; UACC-62 melanoma; LOX IMVI melanoma; SK-MEL-28 melanoma; SK-MEL-2 melanoma; EKVX NSCLC; SN12C renal; UO-31 renal; TK-10 renal; ACHN renal; CAKI-1 renal; A498 renal; CCRF-CEM leukemia; MOLT-4 leukemia.
Assay in all cases: NCI-60 one-dose screen, 48 h (100 = growth as untreated, 0 = no growth, -100 = all killed)
Common to all, as to conditions: 10 µM unless noted

These results are taken from PubChem BioAssay (NCI).

This is part of a sample that, as a whole, favours compounds with a hit. Of some 83,000 tested, about 20% had one in any assay.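 Results are percent growth after 48 hours of single-concentration exposure. 100 means growth as in untreated cells, lower positive values show inhibition; negative values down to -100 show cell death.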 Values without a mark were called inactive. Calls of active or inactive are those of the source. How the source made its calls: active means growth percent below 10; inactive means the rest.

Consider `N#Cc1c(-c2ccccc2)c(C#N)c2c(C#N)c(N)nn2c1N`, for which the growth with HCT-15 colon was 24.3%; in the assay with HT29 colon, 8.55% (active); in the assay with SNB-75 CNS it was 52.1%; with SNB-19 CNS, 38.1%; with U251 CNS it was 20.3%; in the assay with PC-3 prostate, 50.5%. Also, the growth in the assay on SK-MEL-5 melanoma was 24.7%; with UACC-62 melanoma, 19.6%; in the assay on LOX IMVI melanoma, 35.6%; in the assay with SK-MEL-28 melanoma, 56.8%; in the assay on SK-MEL-2 melanoma, 9.95% (active); in the assay on EKVX NSCLC, 47.3%. In addition, the growth was 51.7% in the assay with SN12C renal; 52.1% in the assay with UO-31 renal; 67% in the assay with TK-10 renal; 60.9% in the assay with ACHN renal; 47% with CAKI-1 renal; -8.04% (active) in the assay on A498 renal. The growth in the assay on CCRF-CEM leukemia was 13.3%; in the assay with MOLT-4 leukemia, 11.7%.

For `O=P(O)(O)OCC1OC(n2cnc3c(NCc4ccccc4)ncnc32)C(O)C1O` (stereo not given), the growth is 9.47% (active) in the assay with HCT-15 colon; 23.3% in the assay on HT29 colon; 49.9% with SNB-75 CNS; 40.8% with SNB-19 CNS; 47.3% in the assay with U251 CNS; 19.2% in the assay with PC-3 prostate. The growth is 84.1% with SK-MEL-5 melanoma; 38.4% in the assay with UACC-62 melanoma; -8.76% (active) in the assay on LOX IMVI melanoma; 127% in the assay on SK-MEL-28 melanoma; 85.2% in the assay with SK-MEL-2 melanoma; 24.7% in the assay on EKVX NSCLC. Further, the growth is 19.7% in the assay on SN12C renal; 41.2% in the assay with UO-31 renal; 10.9% with TK-10 renal; 8.81% (active) with ACHN renal; 11% with CAKI-1 renal; -11.5% (active) in the assay on A498 renal. Moreover, the growth was 2.68% (active) in the assay with CCRF-CEM leukemia and 21.7% in the assay on MOLT-4 leukemia.

With `O=C(CCCCCCN1CC(=O)N2[C@@H](c3ccc(Cl)cc3)c3[nH]c4ccccc4c3C[C@H]2C1=O)NO`, the growth in the assay on HCT-15 colon was 101%; with HT29 colon, 76.6%; in the assay with SNB-75 CNS, 27.1%; with SNB-19 CNS, 67.1%; in the assay with U251 CNS, 71.1%; with PC-3 prostate, 43.5%. The growth is 61.8% with SK-MEL-5 melanoma; 34.5% in the assay with UACC-62 melanoma; -63.6% (active) in the assay with LOX IMVI melanoma; 46.3% in the assay with SK-MEL-28 melanoma; 80.7% in the assay on SK-MEL-2 melanoma; 85.6% with EKVX NSCLC. Moreover, the growth was 65.7% with SN12C renal; 59.7% in the assay on UO-31 renal; 110% in the assay with TK-10 renal; 78.8% in the assay on ACHN renal; 60.9% with CAKI-1 renal; 67.2% in the assay on A498 renal. Also, the growth in the assay with CCRF-CEM leukemia is 18.7%; in the assay on MOLT-4 leukemia, 32.3%.

As to `O=C(c1ccc(Cl)cc1Cl)N1c2ccccc2Sc2ccccc21`, the growth in the assay on HCT-15 colon was 29.6%; in the assay with HT29 colon it was 47.5%; in the assay with SNB-75 CNS, 59.6%; in the assay on SNB-19 CNS, 57.3%; in the assay with U251 CNS, 33.1%; in the assay on PC-3 prostate, 44%. Also, the growth was 34.6% with SK-MEL-5 melanoma; 43.1% with UACC-62 melanoma; 23.9% in the assay with LOX IMVI melanoma; 65.4% in the assay on SK-MEL-28 melanoma; 88.7% in the assay with SK-MEL-2 melanoma; 75.7% with EKVX NSCLC. The growth in the assay on SN12C renal is 66.9%; in the assay on UO-31 renal, 65.3%; in the assay on TK-10 renal, 73.3%; in the assay on ACHN renal it was 60.7%; in the assay with CAKI-1 renal, 50.5%; with A498 renal it was 68.9%. The growth with CCRF-CEM leukemia was 57.2%; with MOLT-4 leukemia, 26.4%.

As to `C#Cc1cccc(Nc2nc3ccc([N+](=O)[O-])cc3nc2Nc2cccc(C#C)c2)c1`, the growth is -69.4% (active) with HCT-15 colon; -75.9% (active) in the assay on HT29 colon; -91.9% (active) in the assay with SNB-75 CNS; -19.2% (active) in the assay with SNB-19 CNS; -91.1% (active) in the assay on U251 CNS; -41.9% (active) with PC-3 prostate. In addition, the growth with SK-MEL-5 melanoma was -88.9% (active); in the assay with UACC-62 melanoma it was -39.3% (active); with LOX IMVI melanoma, -93.2% (active); with SK-MEL-28 melanoma, -69.4% (active); in the assay with SK-MEL-2 melanoma, -53.8% (active); with EKVX NSCLC, -12% (active). Moreover, the growth is -39.1% (active) in the assay with SN12C renal; -84.1% (active) with UO-31 renal; -34.4% (active) in the assay with TK-10 renal; -1.34% (active) in the assay on ACHN renal; -25.8% (active) in the assay with CAKI-1 renal; -20.3% (active) in the assay with A498 renal. The growth with CCRF-CEM leukemia was -33.9% (active); with MOLT-4 leukemia it was -47.5% (active).

Take `O=c1nc(Nc2nc3ccccc3s2)[nH]c(=O)c2ccccc12`: the growth is 99.2% in the assay on HCT-15 colon; 108% with HT29 colon; 76.5% in the assay on SNB-75 CNS; 95.6% in the assay on SNB-19 CNS; 98.6% in the assay with U251 CNS; 105% in the assay on PC-3 prostate. In addition, the growth with SK-MEL-5 melanoma was 99.6%; in the assay with UACC-62 melanoma, 99%; in the assay on LOX IMVI melanoma, 95.7%; with SK-MEL-28 melanoma, 110%; with SK-MEL-2 melanoma, 110%; in the assay with EKVX NSCLC it was 95.2%. In addition, the growth in the assay on SN12C renal was 98.6%; in the assay with UO-31 renal, 89.4%; in the assay on TK-10 renal, 119%; in the assay with ACHN renal it was 89.8%; in the assay with CAKI-1 renal, 85.2%; in the assay on A498 renal it was 77.4%. In addition, the figures for the growth in the assay on CCRF-CEM leukemia and with MOLT-4 leukemia were 106% and 102%, respectively.

`O=C1Nc2ccccc2C2c3cccn3-c3ccccc3N12` (stereo not given): the growth was 53.9% with HCT-15 colon; 31.7% in the assay on HT29 colon; 40% with SNB-75 CNS; 88.9% in the assay on SNB-19 CNS; 60.2% in the assay with U251 CNS; 66.9% in the assay with PC-3 prostate. Besides, the growth in the assay on SK-MEL-5 melanoma is 80%; with UACC-62 melanoma, 57.6%; in the assay with LOX IMVI melanoma it was 74.2%; in the assay with SK-MEL-28 melanoma, 94.1%; with SK-MEL-2 melanoma, 52%; with EKVX NSCLC, 81.8%. Further, the growth in the assay with SN12C renal was 90.3%; in the assay with UO-31 renal, 70.4%; in the assay on TK-10 renal it was 73.1%; in the assay on ACHN renal, 94.8%; in the assay on CAKI-1 renal, 80.8%; in the assay with A498 renal it was 73.9%. Moreover, the growth in the assay on CCRF-CEM leukemia was 80.9%; with MOLT-4 leukemia, 77.5%.

As for `COC(=O)C1=C(C(=O)Nc2cccnc2)C2OC1(C(Cc1ccccc1)Oc1ccccc1)C1OC21` (stereo not given), the growth is 14.4% in the assay on HCT-15 colon; 59.1% in the assay with HT29 colon; 88.7% in the assay with SNB-75 CNS; 102% in the assay on SNB-19 CNS; 101% in the assay on U251 CNS; 69.6% in the assay on PC-3 prostate. The growth in the assay on SK-MEL-5 melanoma was 107%; with UACC-62 melanoma it was 69.7%; in the assay on LOX IMVI melanoma, 80.7%; in the assay on SK-MEL-28 melanoma, -75.4% (active); in the assay with SK-MEL-2 melanoma it was 93.5%; in the assay on EKVX NSCLC, 101%. For the same compound, the growth in the assay on SN12C renal is 48.5%; with UO-31 renal it was -99.3% (active); in the assay on TK-10 renal, -8.69% (active); in the assay on ACHN renal, -99.2% (active); in the assay on CAKI-1 renal, 57.4%; in the assay with A498 renal it was 121%. Besides, the growth was -23% (active) in the assay on CCRF-CEM leukemia and -31.5% (active) in the assay with MOLT-4 leukemia.
